Assay results reported in PubChem BioAssay (NCATS).
Values without a mark were called inactive. Results filed as inconclusive are left out. Calls of active or inactive are those of the source. Unless noted, calls follow the shape of the dose curve; as a rule, active = well fitted curve in either direction with a large enough effect (not every such curve was filed as active); inconclusive = small, poorly fitted or top-dose-only effect, or another doubt; inactive = flat fitted curve, though single readings scatter.

Experiments:
[1] = biological target: Lysosomal acid glucosylceramidase (Homo sapiens) (UniProt P04062); experiment: Glucocerebrosidase-p2 (AID 348; in the data active = potency below about 10 µM; also: potency is read from the fitted curve at half-maximal effect); settings: purified GBA, blue fluorogenic substrate, 40 min
Summary of the method: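 Normal human glucocerebrosidase (0.2 nM) with blue fluorogenic substrate (80 uM final) in citrate/phosphate pH 5.9 with 10mM sodium taurocholate, 0.01% tween-20; 40 min RT, NaOH/glycine stop; fluorescence Ex 365/Em 440; AC50 from a titration from 0.6 nM upwards.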

[2] = AP1 Signaling Pathway (AID 357); settings: ME-180 AP-1-bla reporter, EGF-induced, beta-lactamase ratio, 5 h; at 7.69 µM (top of the series) unless noted; also: % is scaled to controls: 0 for no effect and ±100 for the full control effect
Summary of the method: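 ME-180 cells with beta-lactamase reporter under AP-1 response element, stimulated with EC50 EGF; compounds tested in titration series, 5 h at 37 °C. CCF4 substrate added 2.5 h at room temperature; 460/530 nm emission ratio gave %activity and AC50.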

[3] = NFAT Signaling Pathway (AID 444); settings: Jurkat NFAT-bla M1, carbachol, beta-lactamase ratio, 5 h; at 7.69 µM (top of the series) unless noted;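 also: carbachol stimulus at about its EC50 of 1 µM final; % is scaled to controls: 0 for no effect and ±100 for the full control effect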
Summary of the method: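 Jurkat cells carrying an NFAT-driven β-lactamase reporter and co-transfected muscarinic M1 receptor were treated with compound plus carbachol (1 uM final, an EC50 level) for 5 h at 37 °C. CCF4 loading followed for 1 h at RT; 460/530 nm ratio gave %activity.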

[4] = Stat Signaling Pathway (AID 446); settings: ME-180 (cervical carcinoma) SIE beta-lactamase reporter, IL-6 stimulated, 5 h; at 7.69 µM (top of the series) unless noted;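 also: ME-180 cervical cancer cells given 40 pM IL-6 alongside compound; SIE-controlled beta-lactamase reporter measured as 460/530 nm FRET emission ratio; % is scaled to controls: 0 for no effect and ±100 for the full control effect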
Summary of the method: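 FRET read-out (405 nm excitation, 460/530 nm emission) of a beta-lactamase reporter under a STAT-inducible element in ME-180 cervical carcinoma cells. Cells with compound receive 40 pM IL-6 for 5 h. Values are normalised to AC90 stimulation and AC90 JAK-inhibitor controls.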

[5] = biological target: Glucocorticoid receptor (Homo sapiens) (UniProt P04150); experiment: GR-GFP Redistribution (AID 450;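 active = compounds whose dose series gives a full or clear partial fitted curve of increased nuclear translocation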; also: potency is read from the fitted curve at half-maximal effect); settings: U2OS GR-GFP nuclear translocation, laser cytometry, 2 h
[6] = biological target: Glucocorticoid receptor (Homo sapiens) (UniProt P04150); experiment: GR-EFC Redistribution (AID 451; calls by dose curve; also: potency is read from the fitted curve at half-maximal effect); settings: CHO-K1 GR-EFC translocation, beta-gal luminescence, 2 h
Summary of the method: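 CHO-K1 cells stably expressing nuclear-localized β-gal enzyme acceptor and GR fused C-terminally to the enzyme donor fragment; ligand-driven nuclear translocation restores β-gal by complementation. Compounds titrated up to 46 uM final, 2 h at 37 °C; luminescence read.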

[7] = biological target: Mitogen-activated protein kinase 10 (Mus musculus) (UniProt Q61831); experiment: JNK3 AlphaScreen Assay (AID 530); settings: JNK3 lysate, c-Jun phosphorylation; series mostly up to 11.4 µM;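 also: kinase came from lysate of stimulated human HepG2 cells; signal reports phosphorylation of biotinylated GST-cJun 1-79 at Ser73 with 10 µM ATP; % is scaled to controls: 0 for no effect and ±100 for the full control effect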
Summary of the method: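 Biotinylated GST-cJun(1-79) served as substrate for JNK3 in HepG2 lysates stimulated with IL-1beta and TNF-alpha. ATP was 10 uM final, pH 7.6. Ser73 phosphorylation was quantified by AlphaScreen (680 nm excitation).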

[8] = biological target: 3',5'-cyclic-AMP phosphodiesterase 4B (Homo sapiens) (UniProt Q07343); experiment: qHTS Assay for Inhibitors of PDE-IV (AID 607; active = well fitted activation curve with a large enough effect in the main read-out, with a control signal flat, not every such curve was filed as active; also: % of control where 0% means no effect); settings: HEK293 ACTOne CNG channel cells, membrane potential fluorescence; series mostly up to 22.9 µM
Summary of the method: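 Cell-based read-out of cAMP via a modified cyclic nucleotide-gated channel and membrane potential dye (535/590 nm) in HEK293 cells expressing PDE4 endogenously. Compounds tested up to 22.9 uM final; 100 uM RO 20-1724 reference.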

[9] = biological target: Cytochrome P450 2C9 (Homo sapiens) (UniProt P11712); experiment: qHTS Assay for Inhibitors and Substrates of Cytochrome P450 2C9 (AID 883; active = well fitted curve in the direction sought with a large enough effect; an effect the other way counts as inactive or inconclusive; also: nearly all actives have a fitted effect of over 60% in size; also: potency is read from the fitted curve at half-maximal effect); settings: recombinant CYP2C9, luciferin-H luminescence, 60 min; series mostly up to 11.4 µM
Summary of the method: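 Human CYP2C9 (10nM) hydroxylated Luciferin-H (100uM, at its KM) to luciferin in 25mM KPO4. Compound was preincubated 10 min at 37C, then NADPH regeneration started a 60 min reaction at 37C. Luminescence was read after detection reagent, normalized to 57uM sulphaphenazole.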

[10] = biological target: Cytochrome P450 3A4 (Homo sapiens) (UniProt P08684); experiment: qHTS Assay for Inhibitors and Substrates of Cytochrome P450 3A4 (AID 884; active = well fitted curve in the direction sought with a large enough effect; an effect the other way counts as inactive or inconclusive; also: % is scaled to controls: 0 for no effect and ±100 for the full control effect; nearly all actives have a fitted effect of over 50% in size); settings: recombinant CYP3A4, Luciferin-PPXE luminescence; series mostly up to 57.1 µM
Summary of the method: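 Luminescent readout of luciferin produced by CYP3A4 (20 nM) dealkylation of Luciferin-PPXE, 25 uM (its KM). NADPH-driven reaction ran 60 min at RT after 10 min compound preincubation; data scaled to 57 uM ketoconazole as 100% inhibition.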

[11] = biological target: Cytochrome P450 2D6 (Homo sapiens) (UniProt P10635); experiment: qHTS Assay for Inhibitors and Substrates of Cytochrome P450 2D6 (AID 891; active = well fitted curve in the direction sought with a large enough effect; an effect the other way counts as inactive or inconclusive;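 also: luciferin methyl ether substrate demethylated by CYP2D6 with NADPH regeneration; % is scaled to controls: 0 for no effect and ±100 for the full control effect; nearly all actives have a fitted effect of over 60% in size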); settings: recombinant CYP2D6, luciferin-ME EGE luminescence; series mostly up to 11.4 µM
Summary of the method: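 Luminescent read-out of luciferin formed by 5 nM human CYP2D6 demethylating 30 uM Luciferin-ME EGE (Km level) over 60 min at room temperature after NADPH regeneration addition. Data normalized to full inhibition by 1.43 uM quinidine.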

[12] = biological target: Cytochrome P450 2C19 (Homo sapiens) (UniProt P33261); experiment: qHTS Assay for Inhibitors and Substrates of Cytochrome P450 2C19 (AID 899; active = well fitted curve in the direction sought with a large enough effect; an effect the other way counts as inactive or inconclusive; also: % is scaled to controls: 0 for no effect and ±100 for the full control effect; nearly all actives have a fitted effect of over 60% in size); settings: recombinant CYP2C19, luciferin-H EGE luminescence; series mostly up to 11.4 µM
Summary of the method: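 Human CYP2C19 (5nM) with Luciferin-H EGE at 10uM (its KM) in 50mM KPO4 was preincubated with compound for 10 min at 37C. NADPH regeneration started a 60 min 37C reaction. Luciferin was read by luminescence, normalized to 57uM ketoconazole.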

[13] = biological target: Cytochrome P450 3A4 (Homo sapiens) (UniProt P08684); experiment: qHTS Assay for Activators of Cytochrome P450 3A4 (AID 885; active = well fitted curve in the direction sought with a large enough effect; an effect the other way counts as inactive or inconclusive; also: nearly all actives have a fitted effect of over 65% in size; also: potency is read from the fitted curve at half-maximal effect); settings: recombinant CYP3A4, Luciferin-PPXE luminescence, 60 min; series mostly up to 11.4 µM
Summary of the method: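 Luminescent readout of luciferin formed from 25 uM Luciferin-PPXE (KM level) by 20 nM CYP3A4 in 200 mM KPO4, with 60 min NADPH-driven reaction at room temperature after 10 min compound exposure. Ketoconazole (57 uM) defined 100% inhibition.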

Sequence of Cytochrome P450 3A4 (Homo sapiens) (P08684 whole entry, looked up): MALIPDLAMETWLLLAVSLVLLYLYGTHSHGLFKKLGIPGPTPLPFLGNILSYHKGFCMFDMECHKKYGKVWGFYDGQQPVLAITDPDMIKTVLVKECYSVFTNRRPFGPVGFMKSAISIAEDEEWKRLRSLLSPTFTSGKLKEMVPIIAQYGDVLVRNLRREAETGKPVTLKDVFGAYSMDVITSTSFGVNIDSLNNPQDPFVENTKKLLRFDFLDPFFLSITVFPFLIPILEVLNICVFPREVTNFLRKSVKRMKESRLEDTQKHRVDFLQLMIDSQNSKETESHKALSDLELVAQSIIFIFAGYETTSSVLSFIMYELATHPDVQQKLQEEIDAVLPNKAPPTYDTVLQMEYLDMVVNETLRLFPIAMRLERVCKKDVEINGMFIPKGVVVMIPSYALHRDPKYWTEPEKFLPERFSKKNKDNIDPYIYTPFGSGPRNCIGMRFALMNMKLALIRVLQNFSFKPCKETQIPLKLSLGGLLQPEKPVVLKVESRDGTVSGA
Sequence of 3',5'-cyclic-AMP phosphodiesterase 4B (Homo sapiens) (Q07343 whole entry, looked up): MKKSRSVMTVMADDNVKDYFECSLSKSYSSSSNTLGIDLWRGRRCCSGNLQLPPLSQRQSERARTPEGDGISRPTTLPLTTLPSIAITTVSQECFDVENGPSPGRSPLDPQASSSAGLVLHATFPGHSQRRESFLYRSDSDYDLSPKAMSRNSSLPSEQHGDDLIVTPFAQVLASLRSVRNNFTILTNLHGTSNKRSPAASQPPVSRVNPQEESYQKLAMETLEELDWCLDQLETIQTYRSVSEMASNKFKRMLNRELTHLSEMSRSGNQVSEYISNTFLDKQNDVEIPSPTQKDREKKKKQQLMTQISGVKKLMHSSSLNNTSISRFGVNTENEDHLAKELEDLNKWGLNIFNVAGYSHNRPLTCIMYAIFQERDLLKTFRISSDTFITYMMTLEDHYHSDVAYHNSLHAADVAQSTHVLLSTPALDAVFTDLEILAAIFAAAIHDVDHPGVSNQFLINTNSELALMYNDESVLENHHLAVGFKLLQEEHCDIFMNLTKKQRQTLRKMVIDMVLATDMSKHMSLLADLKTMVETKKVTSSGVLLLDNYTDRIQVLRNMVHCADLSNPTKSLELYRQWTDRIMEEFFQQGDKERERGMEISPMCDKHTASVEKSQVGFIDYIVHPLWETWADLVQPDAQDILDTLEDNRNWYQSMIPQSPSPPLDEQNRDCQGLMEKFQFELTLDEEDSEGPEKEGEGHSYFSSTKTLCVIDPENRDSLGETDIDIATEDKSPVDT
Sequence of Cytochrome P450 2C9 (Homo sapiens) (P11712 whole entry, looked up): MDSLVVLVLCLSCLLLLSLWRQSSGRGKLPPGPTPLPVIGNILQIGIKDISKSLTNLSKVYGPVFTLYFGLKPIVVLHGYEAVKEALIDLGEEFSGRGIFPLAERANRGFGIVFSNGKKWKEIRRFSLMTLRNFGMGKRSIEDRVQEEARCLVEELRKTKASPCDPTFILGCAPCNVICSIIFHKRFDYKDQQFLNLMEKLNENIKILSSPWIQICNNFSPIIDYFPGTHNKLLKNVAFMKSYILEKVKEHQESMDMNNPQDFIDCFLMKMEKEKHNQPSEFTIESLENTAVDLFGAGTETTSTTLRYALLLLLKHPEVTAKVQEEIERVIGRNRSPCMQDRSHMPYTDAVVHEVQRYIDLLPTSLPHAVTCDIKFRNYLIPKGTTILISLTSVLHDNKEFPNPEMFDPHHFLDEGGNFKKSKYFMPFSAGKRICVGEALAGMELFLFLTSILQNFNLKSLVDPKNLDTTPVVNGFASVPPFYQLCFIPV
Sequence of Glucocorticoid receptor (Homo sapiens) (P04150 whole entry, looked up, the tested form may be a part): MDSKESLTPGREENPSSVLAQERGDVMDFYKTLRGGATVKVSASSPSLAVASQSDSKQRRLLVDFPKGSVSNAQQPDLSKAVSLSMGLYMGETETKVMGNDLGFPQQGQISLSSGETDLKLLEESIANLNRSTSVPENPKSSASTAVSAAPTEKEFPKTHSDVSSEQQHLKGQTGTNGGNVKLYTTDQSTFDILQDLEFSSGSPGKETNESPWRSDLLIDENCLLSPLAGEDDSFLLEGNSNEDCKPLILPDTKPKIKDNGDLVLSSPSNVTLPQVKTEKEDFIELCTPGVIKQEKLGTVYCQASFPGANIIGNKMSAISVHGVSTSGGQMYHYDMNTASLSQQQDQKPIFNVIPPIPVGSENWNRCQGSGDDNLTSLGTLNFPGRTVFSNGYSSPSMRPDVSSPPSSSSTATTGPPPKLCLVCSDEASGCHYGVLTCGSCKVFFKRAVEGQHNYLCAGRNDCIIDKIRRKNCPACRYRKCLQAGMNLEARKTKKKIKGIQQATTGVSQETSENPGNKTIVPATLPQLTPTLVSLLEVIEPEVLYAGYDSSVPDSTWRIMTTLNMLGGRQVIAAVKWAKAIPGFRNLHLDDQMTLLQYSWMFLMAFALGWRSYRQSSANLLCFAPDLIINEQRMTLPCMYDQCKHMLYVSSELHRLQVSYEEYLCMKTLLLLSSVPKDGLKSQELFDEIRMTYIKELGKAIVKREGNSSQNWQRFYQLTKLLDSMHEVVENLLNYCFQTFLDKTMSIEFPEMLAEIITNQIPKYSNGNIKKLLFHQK
Sequence of Lysosomal acid glucosylceramidase (Homo sapiens) (P04062 whole entry, looked up): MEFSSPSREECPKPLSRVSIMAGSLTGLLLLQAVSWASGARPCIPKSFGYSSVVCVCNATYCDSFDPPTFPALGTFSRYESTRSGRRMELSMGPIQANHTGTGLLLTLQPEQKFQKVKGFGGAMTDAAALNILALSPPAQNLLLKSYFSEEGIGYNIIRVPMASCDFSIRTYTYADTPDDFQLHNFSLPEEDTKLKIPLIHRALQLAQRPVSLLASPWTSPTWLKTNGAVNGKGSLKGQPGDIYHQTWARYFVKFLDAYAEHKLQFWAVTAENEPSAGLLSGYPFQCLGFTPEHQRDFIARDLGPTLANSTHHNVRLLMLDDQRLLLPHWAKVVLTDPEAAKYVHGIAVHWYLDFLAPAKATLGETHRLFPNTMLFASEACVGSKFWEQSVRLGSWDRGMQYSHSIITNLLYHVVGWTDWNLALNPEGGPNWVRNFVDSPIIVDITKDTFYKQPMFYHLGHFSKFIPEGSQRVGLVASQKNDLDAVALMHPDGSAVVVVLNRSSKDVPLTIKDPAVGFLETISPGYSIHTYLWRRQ
Sequence of Cytochrome P450 2C19 (Homo sapiens) (P33261 whole entry, looked up): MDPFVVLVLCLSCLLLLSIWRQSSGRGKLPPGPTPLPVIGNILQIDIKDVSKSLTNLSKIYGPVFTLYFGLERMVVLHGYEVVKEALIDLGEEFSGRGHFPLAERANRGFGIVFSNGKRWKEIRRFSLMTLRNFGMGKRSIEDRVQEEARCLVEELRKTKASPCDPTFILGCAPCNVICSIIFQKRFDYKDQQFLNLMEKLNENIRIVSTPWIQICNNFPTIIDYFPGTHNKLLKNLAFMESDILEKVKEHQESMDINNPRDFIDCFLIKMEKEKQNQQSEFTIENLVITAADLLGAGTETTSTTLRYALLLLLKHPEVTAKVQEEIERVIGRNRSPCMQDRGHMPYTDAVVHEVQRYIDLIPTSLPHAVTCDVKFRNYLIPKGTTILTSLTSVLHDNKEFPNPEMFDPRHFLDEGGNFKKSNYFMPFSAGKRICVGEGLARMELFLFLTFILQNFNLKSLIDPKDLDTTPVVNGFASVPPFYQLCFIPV
Sequence of Cytochrome P450 2D6 (Homo sapiens) (P10635 whole entry, looked up): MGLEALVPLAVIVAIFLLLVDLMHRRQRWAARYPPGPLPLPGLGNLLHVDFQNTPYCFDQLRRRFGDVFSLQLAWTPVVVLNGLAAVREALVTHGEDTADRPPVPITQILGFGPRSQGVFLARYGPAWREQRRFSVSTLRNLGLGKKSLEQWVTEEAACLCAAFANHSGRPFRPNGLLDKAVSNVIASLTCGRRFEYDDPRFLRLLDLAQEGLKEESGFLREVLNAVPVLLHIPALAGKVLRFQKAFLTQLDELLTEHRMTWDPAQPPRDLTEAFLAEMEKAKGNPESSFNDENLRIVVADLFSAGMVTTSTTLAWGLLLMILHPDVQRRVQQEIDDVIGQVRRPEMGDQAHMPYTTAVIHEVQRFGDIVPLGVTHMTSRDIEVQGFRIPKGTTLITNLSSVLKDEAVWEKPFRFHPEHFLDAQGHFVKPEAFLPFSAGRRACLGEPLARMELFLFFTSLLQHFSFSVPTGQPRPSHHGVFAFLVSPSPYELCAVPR

Row | Structure (SMILES) | Potency [1] | activity change, negative = inhibition [2] | activity change, negative = inhibition [3] | activity, negative = inhibition [4] | Potency [5] | Potency [6] | Potency [7] | Potency [8] | Potency [9] | activity change, negative = inhibition [10] | Potency [11] | Potency [12] | Potency [13]
1 | O=C(O)CSc1n[nH]c(=O)[nH]c1=O | > 11.4 µM | 0.951% | 5.38% | 13.4% | > 46 µM | > 9.22 µM | inactive | inactive | inactive | -64.1% [at 11.4 µM] | inactive | inactive | 
2 | C[C@H]1[C@H](C)CC[C@]2(C(=O)O)CC[C@]3(C)C(=CC[C@@H]4[C@]5(C)C[C@H](O)[C@@H](O)[C@@](C)(CO)[C@@H]5[C@H](O)C[C@@]43C)[C@H]12 | > 11.4 µM | -6.13% | 27.7% | 8.93% | > 46 µM | > 9.22 µM | inactive | inactive |  |  |  |  | 
3 | O=C1OC(c2ccc(O)c(-c3ccccc3)c2)(c2ccc(O)c(-c3ccccc3)c2)c2c(Cl)c(Cl)c(Cl)c(Cl)c21 | > 11.4 µM | 10.7% | 19.3% | 5.56% | > 46 µM | > 9.22 µM | inactive | inactive |  |  |  |  | 
4 | C[C@@H](C(=O)O)/C(=C/c1ccc2c(c1)OCO2)C(=O)O | > 11.4 µM | -12.8% | 1.64% | -5.22% | > 46 µM | > 9.22 µM | inactive | inactive | 2.51 µM (active) |  |  |  | inactive
5 | O=C(O)/C(Cc1cn[nH]n1)=N\O | > 11.4 µM | 16.4% | 0.206% | 1.63% | > 46 µM | > 9.22 µM | inactive | inactive |  |  |  |  | 
6 | N#CCCn1c(=O)c(-c2ccccc2)nc2cnc(Oc3ccccc3)nc21 | > 11.4 µM | -22.6% | -4.58% | 2.8% | > 9.22 µM | > 46 µM | inactive | inactive |  |  |  |  | 
7 | O=C(CN1C(=O)c2ccccc2C1=O)[C@@H](O)CN1C(=O)c2ccccc2C1=O | > 11.4 µM | -10.3% | 13.9% | -0.0648% | > 46 µM | > 9.22 µM | inactive | inactive |  |  |  |  | 
8 | O=C(O)C(Cl)(c1ccccc1)c1ccccc1 | > 11.4 µM | 1.69% | 6.6% | -5.62% | > 46 µM | > 9.22 µM | inactive | inactive |  |  |  |  | 
9 | O=C(O)c1ccc(C(=O)O)c2c(C(=O)O)ccc(C(=O)O)c12 | > 11.4 µM | -5.07% | 5.59% | -1.89% | > 46 µM | > 9.22 µM | inactive | inactive |  |  |  |  | 
10 | Nc1nc(SCC(=O)c2ccc(Br)cc2)c2[nH]cnc2n1 | > 11.4 µM | -11.1% | 23.5% | 1.94% | > 46 µM | > 9.22 µM | inactive | inactive |  |  |  |  | 
11 | O=C(O)[C@@H]1[C@@H]2O[C@H]([C@@H](Br)[C@H]2Br)[C@H]1C(=O)O | > 11.4 µM | 7.44% | 2.42% | -2.12% | > 46 µM | > 9.22 µM | inactive | inactive |  |  |  |  | 
12 | O=C1c2cccc([N+](=O)[O-])c2C(=O)N1c1ncn[nH]1 | > 11.4 µM | -5.78% | 7.45% | 4.03% | > 46 µM | > 9.22 µM | inactive | inactive | inactive |  |  | inactive | inactive
13 | Cc1cc(N2CCOCC2)nc2ccc(Cc3ccc4nc(N5CCOCC5)cc(C)c4c3)cc12 | 6.83 µM (active) | -21.7% | -6.47% | -14.5% | > 46 µM | > 9.22 µM | inactive | inactive | 3.98 µM (active) | 91.2% [at 11.4 µM] |  |  | 3.16 µM (active)
14 | Cn1cnc([N+](=O)[O-])c1Sc1nc(N)nc2c1ncn2[C@H]1C[C@H](O)[C@@H](CO)O1 | > 11.4 µM | -4.23% | -2.48% | 0.176% | > 46 µM | > 9.22 µM | inactive | inactive |  |  |  |  | 
15 | O=C1c2ccccc2C(=O)c2c1ccc(N1C(=O)c3ccccc3C1=O)c2-c1c(N2C(=O)c3ccccc3C2=O)ccc2c1C(=O)c1ccccc1C2=O | > 11.4 µM | -8.78% | -22.9% | 12% | > 46 µM | > 9.22 µM | inactive | inactive | inactive |  | inactive | inactive | 
